Bioassay records from PubChem BioAssay.
KB-3-1 tox: kills parental KB-3-1 adenocarcinoma cells. Potency, µM (titrated, usually from 46.1 µM), hits mostly cytotoxic. AID 1347075. 1.4% of 400,000 active. KB-3-1 viability, CellTiter-Glo ATP luminescence, 72 h; note: nearly all actives have a fitted effect of over 60% in size
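KB-3-1 cells, DMEM (no phenol red) + 10% FBS; compound by pin transfer, 72 h, 37 °C. Readout: CellTiter-Glo luminescence after 10 min. Data normalized, curve-fitted.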
MCF10A rereplic: induces DNA re-replication in MCF 10a normal breast cells. MCF 10A DNA re-replication, Hoechst nuclear intensity, 48 h. Potency, µM (doses to about 46.1 µM), actives largely listed as activators. 2.9% of 350,000 active; note: nearly all actives have a fitted effect of over 50% in size
IL1B secr inh: blocks inflammasome-driven IL-1 beta release; activity change, % at 57.5 µM; THP-1 LPS/ATP IL-1B secretion, AlphaLISA, 16 h; hits give low values; AID 743279; 4.7% of 360,000 active; in the data active = activity change below about -50%; inconclusive = mostly about -30% to -49%
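Secreted IL-1B measured by AlphaLISA bead assay after 16 h compound exposure of THP-1 cells; compounds (final up to 57.5 uM) added 1 h before LPS (250 ng/mL) and ATP (1.25 mM) stimulation; lower signal means less secretion.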
KB-V1 cytotox: kills drug-selected multidrug resistant KB-V1 cells; AID 1347076; Potency, µM (top dose mostly 46.1 µM), actives largely listed as cytotoxic; 3.4% of 400,000 active; KB-V1 MDR cells viability, CellTiter-Glo, 72 h; note: nearly all actives have a fitted effect of over 60% in size
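In this primary screen, KB-V1 cells overexpressing P-gp are incubated with library compounds (lowest to highest concentration) for 72 h at 37 degrees C before a luminescent ATP viability read.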
SW480 rereplic: DNA re-replication induction in SW480 cells; SW480 DNA re-replication, Hoechst DNA content imaging, 48 h; Potency, µM (top dose mostly 46.1 µM), actives largely listed as activators; 1.8% of 340,000 active; AID 624297; note: nearly all actives have a fitted effect of over 55% in size
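Quantitative HTS format with DMSO vehicle controls; 48 hr drug incubation at 37 C, then 40 min Hoechst staining and scanning imager measurement at 405 nm excitation.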
Hits are given with their value; . = inactive; ? = inconclusive; / = no result shown; ! = not active in a repeat; [ ] = another dose, or the depositor's remark. Only some compounds are listed: those with a hit (about 9.9% of all), similar ones and a draw of the others. Unless noted, calls come from the whole dose curve; as a rule, active = well fitted curve in the direction sought with a large enough effect; inconclusive = small, poorly fitted or top-dose-only effect, or another doubt; inactive = no such curve, though single readings can be large; an effect the other way counts as inactive or inconclusive.

SMILES	KB-3-1 tox	MCF10A rereplic	IL1B secr inh	KB-V1 cytotox	SW480 rereplic
CCc1cccc(C)c1NC(=O)c1cc(S(=O)(=O)N2CCN(c3ccccc3)CC2)ccc1F	.	/	/	.	/
O=C(N/N=C/c1ccc(Cl)c([N+](=O)[O-])c1)C1CC1	.	.	-50	.	.
CCN1CCN(c2cc(C)c3cc(NC(=S)NCCCOC)ccc3n2)CC1	.	?	.	?	.
Cc1noc(/C=C/N(C)C)c1S(=O)(=O)N1CCCC(C(=O)Nc2ccc(F)cc2F)C1 (centres undefined)	.	?	.	.	.
O=C(C=Cc1ccccc1)c1cc(Br)ccc1O	.	?	.	.	?
O=C(c1ccc2nsnc2c1)N1CCN(c2ccc([N+](=O)[O-])cc2)CC1	?	.	.	.	?
CCN(CC)CCCC(C)NC(=O)c1ccc(C(F)(F)F)cc1 (centres undefined)	.	.	-50	?	.
Cc1cc(SCC(=O)Nc2cccc(S(=O)(=O)NC3=NCCCCC3)c2)nc2ccccc12	?	.	-57.4	?	?
CCc1ccc(OCCNc2cc(N3CCNC(C)C3)ccc2[N+](=O)[O-])cc1 (centres undefined)	?	?	-67	.	.
COC(=O)[C@]12CCCCC=C1N(Cc1cccc3ccccc13)C(=O)[C@H](CC(=O)NCCc1ccccc1OC)C2	?	/	.	?	/
Cc1cc(-c2nnc(SCC(=O)Nc3ccc(Br)cc3F)n2N)n[nH]1	.	.	.	.	.
C=CCOc1ccc(/C=C2\SC(=S)N(N3CCOCC3)C2=O)cc1	.	.	.	.	5.8µM
Cc1ccc2nc(Nc3ccc4[nH]c(=O)[nH]c4c3)c(-n3nc(C)cc3C)nc2c1	.	.	-90	.	.
O=C(/C(=C/O)N=Nc1ccccc1Cl)c1ccccc1	.	?	-99	.	.
COc1ccc(CCNC(=S)Nc2cc(C)cc(C)c2)cc1	.	.	.	18µM	.
CCOc1cc(C(=O)Nc2c(NC)c3ccccc3oc2=O)cc(OCC)c1OCC	.	/	/	.	/
O=C(Nc1ccccc1)C1CCN(c2ncc(-c3ccc4c(c3)OCCCO4)s2)CC1	.	/	/	.	/
C=CCc1cccc(/C=N/NC(=O)CNc2ccccc2)c1O	.	.	.	.	13µM
O=C(N/N=C/c1cccnc1)c1cc(-c2ccccc2)nc2ccccc12	.	.	.	.	.
Cc1ccc(S(=O)(=O)Nc2nc3ccccc3nc2N2CCOCC2)cc1	.	.	.	.	.
Cc1cc(-c2nnc3n2N=C(c2ccc(-c4ccccc4)cc2)CS3)n[nH]1	?	?	-62	.	.
COc1ccc(-c2nnn(CC(=O)N(Cc3cccs3)C(C)C(=O)NC3CCCC3)n2)cc1OC (centres undefined)	.	.	.	2.06µM	.
CNC(=S)N(CCc1c(C)[nH]c2ccc(Cl)cc12)Cc1cc(OC)c(OC)c(OC)c1	?	?	?	?	26µM
COc1nc(C)cc(C)c1S(=O)(=O)c1ccccc1C	.	.	.	.	.
CCN1CCN(c2cc3c(cc2F)c(=O)c(S(=O)(=O)c2ccc(OC)cc2)cn3CC)CC1	.	/	/	.	/
SMILES	KB-3-1 tox	MCF10A rereplic	IL1B secr inh	KB-V1 cytotox	SW480 rereplic
COc1cc(Cl)c(C)cc1NC(=O)COC(=O)c1cc[n+]([O-])cc1	.	.	.	.	.
CCc1c(C2(O)CCCCC2)[nH]c2ccc(C(F)(F)F)cc12	?	?	-52	.	.
c1ccc(Oc2cc(-c3ccccc3)ncn2)cc1	.	.	.	.	.
CC1CC(C)CN(CCOCCSc2ccccc2)C1 (centres undefined)	.	?	.	.	.
Cc1ccc(C)c(OCCn2cc(/C=C(\C#N)C(=O)NCc3ccco3)c3ccccc32)c1	.	?	.	.	?
Cc1ccccc1C(c1c(C)n(C)n(-c2ccccc2)c1=O)c1c(C)n(C)n(-c2ccccc2)c1=O	.	/	/	.	/
O=C(Nc1ccon1)Nc1cccc(Cl)c1Cl	.	.	.	.	.
COc1ccc(Cl)cc1Nc1sc(C(=O)c2ccccc2)c(N)c1C(=O)Nc1ccccc1	.	/	/	?	/
Oc1c(C(c2ccccc2F)N2CCN(c3ccccc3F)CC2)sc2nc(-c3ccco3)nn12 (centres undefined)	.	/	/	?	/
C1=CC2c3ccccc3NC(c3ccncc3)C2C1 (centres undefined)	.	.	-107	.	.
CC[n+]1c(/C=C2\Sc3ccccc3N2C)ccc2cccc(C)c21	0.461µM	.	-99.6	16.4µM	.
COc1ccc(O)cc1CN1CCN(c2ncc(Cc3ccccc3)cn2)CC1	?	/	.	?	/
COc1ccccc1NC(=O)c1sc2nc(-c3ccco3)ccc2c1N	.	14.6µM	.	.	.
COC(=O)c1ccc(C(=O)OC)c(NC(=O)N2CC3CCCN3c3ccccc32)c1 (centres undefined)	.	/	/	.	/
CCc1ccc(/C=C/C(=O)c2cc(Br)ccc(=O)c2O)cc1	?	?	.	10µM	?
c1ccc(-c2csc(-n3cccn3)n2)cc1	.	.	.	.	.
O=C1c2cccc3cccc(c23)C(=O)N1c1ccncc1	.	.	.	.	.
CCOC(=O)c1c(C)[nH]c(C)c1C(=O)CSc1nc2ccccc2c(=O)n1-c1ccc(C)cc1	.	.	.	.	.
O=C1c2cccc3cccc(c23)C(=O)N1c1cccnc1	.	18µM	.	.	.
CC(=O)N1CCN(Cc2cc(=O)oc3cc(C)cc(C)c23)CC1	.	/	.	.	/
O=C(NNC(=O)c1cc(-c2ccccc2)nc2ccccc12)Nc1cccc(Cl)c1	.	11.6µM	.	?	.
CCN(CC)C(=O)C(Sc1nnnn1-c1ccc(O)cc1)c1ccccc1 (centres undefined)	.	.	-74	.	.
CN1CCN(c2oc(-c3cccs3)nc2S(=O)(=O)c2ccccc2)CC1	.	.	.	13µM	.
O=CN1CCCN(Cc2nc(-c3cccc(Cl)c3)no2)CC1	.	.	.	?	.
CCOc1ccccc1NC(=O)/C=C/c1ccccc1[N+](=O)[O-]	.	.	-68.6	?	.
Cc1nnc(SCC(=O)NC23CC4CC(CC(C4)C2)C3)s1	.	.	.	.	.[1.84 µM]
